# Results taken from the supplement of paper PMC11732987, “Enantioselective OTUD7B fragment discovery through chemoproteomics screening and high-throughput optimisation” (Communications Chemistry, 2025).
# A number with no mark means an inactive call.
# What was measured:
# Assay in all cases: log2 ratio of Biotin-Ahx-Ub-VS probe labelling (fragment/DMSO); higher = less target engagement (more negative = stronger competition), active = hit call of the paper (q ≤ 0.05, log2 ratio ≤ -1)
# Conditions in all cases: compound concentration: 200 uM; treatment time: 3 h
# [1] = target: T1, OTUD6B (UniProt Q8N6M0)
# T1 sequence (whole entry): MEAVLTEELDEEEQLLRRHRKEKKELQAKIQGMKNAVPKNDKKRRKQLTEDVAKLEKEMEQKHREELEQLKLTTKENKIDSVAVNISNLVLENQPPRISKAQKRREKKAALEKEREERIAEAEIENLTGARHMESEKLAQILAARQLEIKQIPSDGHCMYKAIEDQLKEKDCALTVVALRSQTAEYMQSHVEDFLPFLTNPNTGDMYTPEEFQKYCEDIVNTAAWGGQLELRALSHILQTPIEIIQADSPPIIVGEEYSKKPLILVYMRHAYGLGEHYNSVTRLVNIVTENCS
# Procedure, shortened: (§1)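 HEK293T lysate, 495 µg per sample in Tris/CHAPS/IGEPAL buffer with protease inhibitors, was treated in triplicate with fragment at 200 µM or vehicle for 3 h and then with Biotin-Ahx-Ub-VS at 0.5 µM final for 1 h. Labelled DUBs were NeutrAvidin-enriched, digested with LysC and trypsin, and run by diaPASEF LC-MS/MS. Spectronaut label-free quantities were global-median-normalised, and values are average log2 fragment/vehicle ratios by unpaired t-test on proteins with ≥2 unique peptides.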
# [2] = target: T2, OTUD7B (UniProt Q6GQQ9)
# T2 sequence (whole entry): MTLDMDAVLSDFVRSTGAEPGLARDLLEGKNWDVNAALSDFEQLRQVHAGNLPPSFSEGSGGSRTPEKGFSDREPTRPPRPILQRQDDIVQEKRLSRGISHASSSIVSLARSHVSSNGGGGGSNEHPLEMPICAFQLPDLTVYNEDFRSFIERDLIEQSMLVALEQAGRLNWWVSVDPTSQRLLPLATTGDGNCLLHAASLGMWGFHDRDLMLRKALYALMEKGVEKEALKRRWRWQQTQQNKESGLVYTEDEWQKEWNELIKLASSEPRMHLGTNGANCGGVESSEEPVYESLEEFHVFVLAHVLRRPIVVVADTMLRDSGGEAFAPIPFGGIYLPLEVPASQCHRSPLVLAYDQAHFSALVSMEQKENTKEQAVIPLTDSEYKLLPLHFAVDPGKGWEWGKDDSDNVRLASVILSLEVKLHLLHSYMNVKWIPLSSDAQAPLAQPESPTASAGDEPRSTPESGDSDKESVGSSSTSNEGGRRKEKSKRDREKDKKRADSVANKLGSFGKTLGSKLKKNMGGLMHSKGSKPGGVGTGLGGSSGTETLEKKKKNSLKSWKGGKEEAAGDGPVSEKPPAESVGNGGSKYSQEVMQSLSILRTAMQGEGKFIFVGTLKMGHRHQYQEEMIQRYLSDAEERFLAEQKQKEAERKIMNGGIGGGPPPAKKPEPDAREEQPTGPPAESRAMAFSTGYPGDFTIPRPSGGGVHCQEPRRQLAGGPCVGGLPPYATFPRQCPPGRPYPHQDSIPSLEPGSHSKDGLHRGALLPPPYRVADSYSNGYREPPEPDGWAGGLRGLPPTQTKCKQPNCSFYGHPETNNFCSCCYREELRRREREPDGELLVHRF
# Procedure, shortened: as §1
# [3] = target: PRPF8 (UniProt Q6P2Q9)
# Procedure, shortened: as §1
# [4] = target: T3, PSMD7 (UniProt P51665)
# T3 sequence (whole entry): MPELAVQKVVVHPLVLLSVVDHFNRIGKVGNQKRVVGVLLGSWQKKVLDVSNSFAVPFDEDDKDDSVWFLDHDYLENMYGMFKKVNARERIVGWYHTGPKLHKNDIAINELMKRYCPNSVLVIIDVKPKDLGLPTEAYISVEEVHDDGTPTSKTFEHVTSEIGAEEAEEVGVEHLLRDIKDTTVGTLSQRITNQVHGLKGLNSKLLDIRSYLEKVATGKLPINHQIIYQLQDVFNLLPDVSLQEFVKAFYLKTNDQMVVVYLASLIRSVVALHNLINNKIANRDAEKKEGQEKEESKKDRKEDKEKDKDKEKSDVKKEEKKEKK
# Procedure, shortened: as §1
# [5] = target: UCHL1 (UniProt P09936)
# Chain of UCHL1 (P09936 whole entry, looked up): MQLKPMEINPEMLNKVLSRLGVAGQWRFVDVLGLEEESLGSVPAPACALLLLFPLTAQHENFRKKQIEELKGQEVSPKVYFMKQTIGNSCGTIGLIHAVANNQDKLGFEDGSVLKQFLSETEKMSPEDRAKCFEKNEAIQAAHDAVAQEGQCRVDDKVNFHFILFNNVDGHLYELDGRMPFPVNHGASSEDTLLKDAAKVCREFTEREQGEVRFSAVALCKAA
# Procedure, shortened: as §1
# [6] = target: T4, UCHL3 (UniProt P15374)
# T4 sequence (whole entry): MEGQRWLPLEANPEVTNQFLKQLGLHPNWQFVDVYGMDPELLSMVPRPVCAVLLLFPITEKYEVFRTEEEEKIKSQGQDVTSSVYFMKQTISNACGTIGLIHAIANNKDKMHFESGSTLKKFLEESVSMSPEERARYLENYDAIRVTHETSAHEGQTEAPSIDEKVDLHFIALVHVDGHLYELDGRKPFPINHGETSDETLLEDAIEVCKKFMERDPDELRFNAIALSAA
# Procedure, shortened: as §1
# [7] = target: T5, UCHL5 (UniProt Q9Y5K5)
# T5 sequence (whole entry): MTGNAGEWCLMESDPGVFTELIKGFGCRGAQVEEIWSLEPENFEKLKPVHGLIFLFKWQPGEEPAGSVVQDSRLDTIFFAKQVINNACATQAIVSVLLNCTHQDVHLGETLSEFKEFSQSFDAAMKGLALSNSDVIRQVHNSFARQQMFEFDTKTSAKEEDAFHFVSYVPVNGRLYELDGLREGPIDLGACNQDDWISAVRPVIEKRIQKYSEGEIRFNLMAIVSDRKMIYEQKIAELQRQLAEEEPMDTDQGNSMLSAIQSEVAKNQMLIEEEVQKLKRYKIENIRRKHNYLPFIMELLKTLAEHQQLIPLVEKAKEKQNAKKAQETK
# Procedure, shortened: as §1
# [8] = target: USP10 (UniProt Q14694)
# Chain of USP10 (Q14694 whole entry): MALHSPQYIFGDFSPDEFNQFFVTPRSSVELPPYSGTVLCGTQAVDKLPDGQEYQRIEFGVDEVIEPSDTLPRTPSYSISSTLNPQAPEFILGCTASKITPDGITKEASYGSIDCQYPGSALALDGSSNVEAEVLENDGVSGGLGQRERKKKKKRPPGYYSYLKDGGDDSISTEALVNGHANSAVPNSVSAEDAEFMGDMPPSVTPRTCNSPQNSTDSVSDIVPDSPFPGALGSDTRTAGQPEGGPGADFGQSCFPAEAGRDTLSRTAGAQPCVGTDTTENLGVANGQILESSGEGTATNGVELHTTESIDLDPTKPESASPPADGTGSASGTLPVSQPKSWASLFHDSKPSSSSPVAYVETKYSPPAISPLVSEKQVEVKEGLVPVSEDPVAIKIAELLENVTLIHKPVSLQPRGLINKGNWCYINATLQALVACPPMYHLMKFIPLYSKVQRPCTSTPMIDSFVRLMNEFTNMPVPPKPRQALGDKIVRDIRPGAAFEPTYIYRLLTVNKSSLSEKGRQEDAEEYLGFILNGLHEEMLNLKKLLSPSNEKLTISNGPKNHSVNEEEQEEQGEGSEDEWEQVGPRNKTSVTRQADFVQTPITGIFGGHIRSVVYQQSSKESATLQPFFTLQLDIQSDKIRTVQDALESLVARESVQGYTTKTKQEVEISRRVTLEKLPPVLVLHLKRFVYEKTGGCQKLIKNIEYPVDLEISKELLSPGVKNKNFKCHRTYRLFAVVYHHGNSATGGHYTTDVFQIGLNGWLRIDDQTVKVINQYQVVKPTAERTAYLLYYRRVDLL
# Procedure, shortened: as §1
# [9] = target: T6, USP15 (UniProt Q9Y4E8)
# T6 sequence (whole entry): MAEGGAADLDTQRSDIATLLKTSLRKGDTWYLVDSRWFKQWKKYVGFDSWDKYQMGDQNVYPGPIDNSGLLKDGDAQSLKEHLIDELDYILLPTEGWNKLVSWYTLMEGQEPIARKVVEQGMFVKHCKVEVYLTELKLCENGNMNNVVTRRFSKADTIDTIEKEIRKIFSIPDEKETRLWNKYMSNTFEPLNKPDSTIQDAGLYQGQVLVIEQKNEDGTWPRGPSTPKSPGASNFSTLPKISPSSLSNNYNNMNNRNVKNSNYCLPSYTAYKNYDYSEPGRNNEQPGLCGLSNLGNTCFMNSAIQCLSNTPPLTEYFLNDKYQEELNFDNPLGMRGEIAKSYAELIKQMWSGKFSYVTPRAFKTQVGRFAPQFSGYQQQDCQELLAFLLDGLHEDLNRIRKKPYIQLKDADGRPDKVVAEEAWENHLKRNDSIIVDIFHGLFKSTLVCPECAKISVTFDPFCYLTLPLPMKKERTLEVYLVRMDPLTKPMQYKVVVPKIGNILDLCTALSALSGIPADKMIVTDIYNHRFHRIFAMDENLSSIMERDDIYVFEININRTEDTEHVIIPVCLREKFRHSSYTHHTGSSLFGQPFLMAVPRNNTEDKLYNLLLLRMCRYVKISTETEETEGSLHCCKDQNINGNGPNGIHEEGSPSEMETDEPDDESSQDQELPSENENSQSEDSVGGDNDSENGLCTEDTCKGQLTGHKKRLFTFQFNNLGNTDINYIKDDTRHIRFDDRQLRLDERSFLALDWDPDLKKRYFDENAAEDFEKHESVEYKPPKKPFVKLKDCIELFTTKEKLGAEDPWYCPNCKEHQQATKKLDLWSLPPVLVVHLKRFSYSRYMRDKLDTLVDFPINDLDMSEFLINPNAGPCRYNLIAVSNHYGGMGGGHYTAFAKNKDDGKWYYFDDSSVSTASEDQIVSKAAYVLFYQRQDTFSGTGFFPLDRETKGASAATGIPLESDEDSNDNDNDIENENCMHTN
# Procedure, shortened: as §1
# [10] = target: USP16 (UniProt Q9Y5T5)
# Chain of USP16 (Q9Y5T5 whole entry, looked up): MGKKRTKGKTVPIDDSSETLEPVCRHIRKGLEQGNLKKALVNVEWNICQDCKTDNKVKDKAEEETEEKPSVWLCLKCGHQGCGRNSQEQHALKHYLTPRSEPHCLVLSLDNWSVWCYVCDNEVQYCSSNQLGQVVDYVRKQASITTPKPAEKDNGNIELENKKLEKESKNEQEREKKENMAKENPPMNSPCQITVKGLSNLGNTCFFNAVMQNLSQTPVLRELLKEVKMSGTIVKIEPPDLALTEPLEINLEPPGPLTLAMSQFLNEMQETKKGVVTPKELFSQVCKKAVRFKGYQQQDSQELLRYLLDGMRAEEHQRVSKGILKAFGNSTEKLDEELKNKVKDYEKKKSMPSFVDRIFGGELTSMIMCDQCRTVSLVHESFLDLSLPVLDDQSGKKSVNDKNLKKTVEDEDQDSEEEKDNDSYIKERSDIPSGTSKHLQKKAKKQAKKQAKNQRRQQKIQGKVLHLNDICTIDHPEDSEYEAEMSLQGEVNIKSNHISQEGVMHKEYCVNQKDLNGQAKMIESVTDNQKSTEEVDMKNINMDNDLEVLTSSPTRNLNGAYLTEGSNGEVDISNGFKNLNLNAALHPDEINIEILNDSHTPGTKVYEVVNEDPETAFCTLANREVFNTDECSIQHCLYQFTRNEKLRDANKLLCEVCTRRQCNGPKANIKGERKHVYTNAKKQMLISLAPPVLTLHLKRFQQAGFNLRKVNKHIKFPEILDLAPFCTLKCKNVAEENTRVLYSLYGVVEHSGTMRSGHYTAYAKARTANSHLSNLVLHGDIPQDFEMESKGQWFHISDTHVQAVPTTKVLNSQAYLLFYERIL
# Procedure, shortened: as §1
structure (smiles),measurement,setting,value
CC(=O)Nc1ccc(NC(=O)CCl)cc1,log2 ratio of Biotin-Ahx-Ub-VS probe labelling,[1],-0.276
same,log2 ratio of Biotin-Ahx-Ub-VS probe labelling,[2],-1.13 (active)
same,log2 ratio of Biotin-Ahx-Ub-VS probe labelling,[3],0.0134
same,log2 ratio of Biotin-Ahx-Ub-VS probe labelling,[4],-0.163
same,log2 ratio of Biotin-Ahx-Ub-VS probe labelling,[5],-0.918
same,log2 ratio of Biotin-Ahx-Ub-VS probe labelling,[6],0.206
same,log2 ratio of Biotin-Ahx-Ub-VS probe labelling,[7],-0.201
same,log2 ratio of Biotin-Ahx-Ub-VS probe labelling,[8],-0.113
same,log2 ratio of Biotin-Ahx-Ub-VS probe labelling,[9],-0.154
same,log2 ratio of Biotin-Ahx-Ub-VS probe labelling,[10],-0.288
